# CBX7 AlphaScr = CBX7 chromodomain binding inhibitors, primary screen, biochemical, AlphaScreen; AlphaScreen His6-CBX7 / biotin-H3K27me3 peptide binding; stronger effect = lower value; normalised signal (fraction of DMSO) (no concentration beside the values); 1.1% of 66,000 active; in the data active means normalised signal below about 0.5
# Target sequence (O95931 whole entry, looked up): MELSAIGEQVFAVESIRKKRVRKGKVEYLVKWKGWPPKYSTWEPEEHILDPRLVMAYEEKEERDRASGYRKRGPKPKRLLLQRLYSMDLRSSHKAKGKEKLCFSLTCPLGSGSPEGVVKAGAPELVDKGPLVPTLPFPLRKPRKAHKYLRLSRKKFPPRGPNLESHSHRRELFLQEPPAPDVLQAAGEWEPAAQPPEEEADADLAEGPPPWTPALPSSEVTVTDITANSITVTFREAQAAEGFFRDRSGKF
# * hit, by the source's call; ! = a repeat was not active. The full list was thinned out, with hits kept by preference.
SMILES,CBX7 AlphaScr
Cc1ccc(N2C(=O)CC(NCCc3ccc(Cl)cc3)C2=O)cc1 (stereo not given),1.1
O=C(CC1Nc2ccccc2NC1=O)Nc1ccc(OC(F)F)cc1 (stereo not given),0.89
O=C(NC1CCCC1)C1c2ccccc2C(=O)N1Cc1ccccc1 (stereo not given),1
CCCc1c(C)nc(Nc2nc(C)c3ccccc3n2)[nH]c1=O,0.92
O=C(CC1C(=O)N(c2ccccc2)C(=O)N1Cc1ccc2c(c1)OCO2)Nc1ccc(Cl)cc1 (stereo not given),0.88
CCCNC(=O)CSCc1nc(-c2ccc(Cl)cc2)oc1C,1.1
CCc1cccc(NC(=O)Cc2c(C(=O)O)[nH]c3ccc(Cl)cc23)c1,0.98
CCC1CCCCN1S(=O)(=O)c1ccc(C(=O)Nc2nnc(-c3ccccc3Cl)o2)cc1 (stereo not given),0.055*
Cc1ccc(NC(=O)[C@H](Cc2ccccc2)N2Cc3ccccc3C2=O)cc1F,0.68
N#Cc1nc(COc2ccccc2Cl)oc1N1CCCCC1,0.75
O=C(Nc1nc(-c2ccccn2)cs1)c1ccc(Oc2ccccc2)cc1,0.12*
CCN1CCN(CCCNC(=O)c2cc3c(-c4ccc(Cl)cc4)nn(C)c3s2)CC1,1.1
Cc1ccccc1NC(=O)C1c2ccccc2C(=O)N2CCc3ccccc3C12 (stereo not given),0.97
CCOc1ccc(C2C(C(=O)Nc3ccccn3)=C(C)NC3=C2C(=O)CCC3)cc1 (stereo not given),1
O=C(NCc1ccccc1Cl)c1ccc2c(c1)N(Cc1ccccc1F)C(=O)CS2,1
O=C(Nc1cc(Cl)ccc1Cl)c1cnn2cccnc12,1
COc1ccc(-c2nnc(NC(=O)c3ccc(S(=O)(=O)N4CC(C)CC(C)C4)cc3)o2)cc1 (stereo not given),0.92
COc1cc2c(C(=O)N3CCCCC3c3cccnc3)cn(CC(C)C)c(=O)c2cc1OC (stereo not given),0.94
CC(=O)N1c2ccccc2NC(=O)CC1c1ccccc1 (stereo not given),0.88
Cc1ccc(CNc2ccc3nnc(-c4ccc(F)cc4)n3n2)cc1,1
Cc1ccc(C)c(-c2csc(Nc3ccc(F)cc3)n2)c1,0.94
CCCC(=O)NC(c1ccccc1)c1cc(Cl)c2cccnc2c1O (stereo not given),0.63
COc1ccc(-c2nc(-c3ccc(C)cc3)[nH]c2-c2ccc(OC)cc2)cc1,0.7
CN(C1CCCCC1)S(=O)(=O)c1ccc(C(=O)Nc2nc(-c3ccccn3)cs2)cc1,0.89
Cn1nc(-c2ccccc2F)c2cc(C(=O)NCc3cccnc3)sc21,0.88
SMILES,CBX7 AlphaScr
CC(C)(C)c1csc(NCc2ccccc2O)n1,0.96
COc1ccc(OCC(O)Cn2c(=N)n(CCN3CCOCC3)c3ccccc32)cc1 (stereo not given),1
CCC(=C(c1ccc(OC)cc1)c1ccc(OC)cc1)c1cn(CCN(C)C)c2ccccc12,0.32*
O=c1[nH]c(-c2cccnc2)nc2sc3c(c12)CCCC3,1.1
Cc1ccc(NCC(O)Cn2c3c(c4cc(C)ccc42)CCCC3)c(C)c1 (stereo not given),0.47*
CN(C)CCNC(=O)c1csc2c1CCCC2,1.1
CC(=O)n1cc(/C=C/c2ccc3cccc(OCc4ccccc4Cl)c3n2)c2ccccc21,1.2
COCCN(CCOC)S(=O)(=O)c1ccc(C(=O)Nc2nc(-c3ccc(OC)cc3)cs2)cc1,1
O=C(Nc1nc2c(Cl)cccc2s1)c1ccc(S(=O)(=O)N2CCCC2)cc1,1
O=C1C2=C(Nc3ccccc3SC2c2cccs2)c2ccccc21 (stereo not given),0.4*
Cc1ccc(Nc2nc(C(F)(F)F)c(-c3cccc(Cl)c3)s2)c(C)c1,1.1
COc1ccc(N2CCN(C(c3cccs3)c3sc4nc(C)nn4c3O)CC2)cc1 (stereo not given),0.93
COc1ccccc1-n1cnc2cc(C(=O)NCC(OC)OC)ccc21,1
COc1cccc(-n2c(-c3ccc(C)cc3)cc3c2CC(C)(C)CC3=O)c1,0.35*
Cc1ccc(S(=O)(=O)c2nc(-c3ccccc3C)oc2N2CCCCCC2)cc1,0.9
CCOc1ccc(-c2nc(CSCC(=O)NCc3ccccc3OC)c(C)o2)cc1,0.74
COc1cccc(Nc2nc(-c3ccc(C)cc3)cs2)c1,0.67
O=c1[nH]c2ccc(NCc3ccc(OCc4ccc(Cl)cc4)cc3)cc2[nH]1,0.86
COc1cccc(CNC(=O)C2CCCN(S(=O)(=O)c3cccc4cccnc34)C2)c1 (stereo not given),0.89
Cc1nc2sc(C(c3cccs3)N3CCCC(C)C3)c(O)n2n1 (stereo not given),1
Cc1ccc(S(=O)(=O)Nc2ccc3c(c2)ncn3C(C)(C)C)cc1,0.89
COc1ccc2c(c1)c(CC(=O)NC1CC1)c(C)n2C(=O)c1ccc(Cl)cc1,0.89
CCCCSCCCNC(=O)c1cc(Nc2ccc(OC)cc2OC)nc2ccccc12,0.87
Cc1ccc(C(c2ccccc2)N2CCN(CCCc3c[nH]c4ccccc34)CC2)cc1 (stereo not given),0.49*
Clc1ccc(Nc2nc(-c3ccncc3)cs2)cc1,1
SMILES,CBX7 AlphaScr
CC1CN(S(=O)(=O)c2ccc(C(=O)Nc3nc(-c4ccccn4)cs3)cc2)CC(C)O1 (stereo not given),0.31*
CCCCOCCCNC(=O)c1c(-c2ccccc2Cl)noc1C,1
Cc1cc(C)nc(Nc2n[nH]c(-c3ccc(Cl)cc3)n2)n1,0.92
CCOc1cc(-c2nc(-c3ccccc3)c(-c3ccc(Br)cc3)[nH]2)ccc1O,0.62
COC(=O)c1c[nH]n2c(NC3CCCCC3)c(-c3cccc(Br)c3)nc12,0.52
Cc1ccc(OCCn2c(C3CC(=O)N(c4cccc(C)c4C)C3)nc3ccccc32)cc1 (stereo not given),0.79
COc1ccc(-n2cnc3cc(Nc4nnc(C)c5ccccc45)ccc32)cc1,1.3
CCCCN(CCCC)S(=O)(=O)c1ccc(C(=O)Nc2nnc(C)o2)cc1,0.0047*
CN(CC(=O)Nc1ccc(Br)cc1)S(=O)(=O)c1cnc[nH]1,1.1
Cc1cccc(-c2nnc(NC(=O)c3ccc(Cl)cc3)o2)c1,0.86
Cc1cc(NC(=O)CSc2nnc(CNC(=O)c3c(F)cccc3Cl)o2)no1,0.029*
CCN(CC)C(=O)c1cc2c(n(-c3ccc(Cl)cc3)c1=O)CC(C)(C)CC2=O,1.1
Cc1ccc(S(=O)(=O)NCC(NC(c2ccccc2)c2ccccc2)c2ccccc2)cc1 (stereo not given),0.84
CCCCOCC(O)CN1CCN(C(C)=O)CC1 (stereo not given),1.1
CCCCOc1ccc(-c2nc3c(C(=O)OC)c[nH]n3c2NC2CCCCCC2)cc1,0.21*
N#Cc1c(-c2ccc(F)cc2)c(C#N)c(=O)n(N)c1N,0.16*
CCCN1CCCc2cc(CN(CCCOC)C(=O)Nc3ccc(C)c(C)c3)ccc21,0.64
CCc1ccccc1NC(=O)c1cc(-c2cccc(OC)c2)nc2ccccc12,1.1
COc1cc(OC)cc(-c2nnc(NC(=O)c3ccc(S(=O)(=O)N4CCOCC4)cc3)o2)c1,0.85
COC(=O)c1c(NC(=O)c2cccc(Cl)c2)sc2c1CCCC2,1.6
Cc1ccc(S(=O)(=O)Nc2cccc3cccnc23)cc1,0.085*
CN(C)c1ccc(Nc2nc(-c3ccccc3Cl)nc3ccccc23)cc1,0.3*
CCCNC(=O)Cn1cnc2sc(C(=O)NC(C)CC)c(C)c2c1=O (stereo not given),1.1
CCNc1nnc(-c2cc3c(CO)cnc(C)c3oc2=O)s1,1.1
COc1ccc(C2CC(=O)N(CC(=O)NCc3ccc(F)cc3)c3ccccc3S2)cc1OC (stereo not given),1
O=C(NC1CCCCC1)c1nn2c(c1Br)NC(c1cccs1)CC2C(F)(F)F (stereo not given),1
Cc1ccc(CNC(=O)C2CCN(C(=O)N(C)C)CC2)cc1,1
CCOC(=O)c1cnc2ccc(OCC)cc2c1N1CCCC1,0.9
Cc1ccc2nsnc2c1NC(=O)c1ncn[nH]1,0.45*

# Screening results (PubChem BioAssay)
